This note sets out measurements from PubChem BioAssay (NCI).

This is part of a sample that, as a whole, favours compounds with a hit. Of some 79,000 tested, about 15% had one in any assay. A number with no mark means an inactive call. Calls of active or inactive are those of the source. No stated cut-off is given here; in the data, active means growth inhibition above about 70%; inactive means the rest.

The nature of one assay: NCI Yeast Anticancer Drug Screen. Data for the sgs1 mgt1 strain (AID 161).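 Further: 0% = growth of cultures given vehicle only.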 To be noted: S. cerevisiae sgs1 mgt1 strain, at 50.0 µM, active compounds read high. A digest of the protocol:
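Mutant yeast exposed to compound; growth scored against vehicle-only wells.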
For the molecule `CCOC(=O)c1cc2c(cn1)[nH]c1ccccc12`, the growth inhibition is 43.4%.
Regarding `Nc1nc(-c2cccc(S(=O)(=O)F)c2)cs1`, the growth inhibition was 55.5%.
For `Cc1c(Cl)cc([N+](=O)[O-])c(O)c1[N+](=O)[O-]`, the growth inhibition is 5%.
On to `c1cc(C2N3CCCN2CC3)ccn1` (stereo not drawn), for which the growth inhibition is -34%.
Regarding `C/C=C/CC1(CC)C(=O)NC(=S)NC1=O`, the growth inhibition was 7.15%.
On the same count and under the same terms, for `N#CCCc1ccccc1` the value was -1.95%.
As to `CCN(CC)CCN(CC)CC.CCN(CC)CCN(CC)CC.[Cu+2].[Cu+2].[O-][Cl+3]([O-])([O-])[O-].[OH3+].[OH3+]`, the growth inhibition was -0.35%.
Same read-out and setting: the same measure for `c1ccc(CC[N+]23CC[N+](CCc4ccccc4)(CC2)C3)cc1`: 1.4%; for `CCOC(OCC)c1ccc2c(c1)OCO2`: 13.2%; for `CCN(CC)CCn1c(=O)c2ccccc2n(CCN(CC)CC)c1=O`: 22.5%.
On the same count and under the same terms, for `Cn1cnc([N+](=O)[O-])c1[Se]c1nc(N)nc2nc[nH]c12` the value was -26.8%; for `CCC1(C/C=C/Cl)C(=O)NC(=O)NC1=O`, -29.5%.
Turning to `O=C1C(NCC(O)CO)=C(N2CC2)C(=O)C(NCC(O)CO)=C1N1CC1` (stereo not drawn), the growth inhibition is 1.15%.
Turning to `CC[C@@H](C)C(=O)O[C@H]1[C@H](O)[C@H]2[C@@H](CN3C[C@@H](C)CC[C@H]3[C@@]2(C)O)[C@@H]2C[C@]34O[C@@]5(O)[C@@H](OC(=O)[C@](C)(O)[C@@H](C)O)CC[C@@]3(C)[C@@H]5[C@@H](OC(C)=O)[C@@H](OC(C)=O)[C@H]4[C@@]21O`, the growth inhibition was -23.6%.
`O[C@H]1[C@H](O)[C@@H](O)CN2CC[C@H](O)[C@H]12`: the growth inhibition was -18.1%.
Same read-out and setting: for `CCCn1cc2c3c(cccc31)[C@H]1C[C@@H](C)CN(C)[C@@H]1C2` the value was 41%; for `CCCCCCCC(N)CC(=O)O` (stereo not drawn), -15.8%.
The same measure, in the same setting: for `CC1=C(C)CN(CCc2c[nH]c3ccccc23)C(C#N)C1` (stereo not drawn) the value was 3.95%; for `NC(Cc1ccc(Cl)cc1)c1nn[nH]n1` (stereo not drawn), -4.1%; for `O=[N+]([O-])c1ccc(/C=C/C=C/C=C/C=C/c2ccc(S(=O)(=O)F)cc2Cl)c(Cl)c1`, -14.8%.
For the molecule `O=[C-]/C=C/c1ccccc1.[C-]#[O+].[C-]#[O+].[Fe+2].[c-]1ccccc1`, the growth inhibition was 5.95%.
In the case of `O=C(O)C1CCCN1[N+](=O)[O-]` (stereo not drawn), the growth inhibition is -5.15%.
In the case of `O=S(=O)(O)O.[In]`, the growth inhibition is 39.1%.
Regarding `O=C(O)C(F)(F)F.O=C(O)C(F)(F)F.[C-]#[O+].[Ru].c1ccc([PH+](c2ccccc2)c2ccccc2)cc1.c1ccc([PH+](c2ccccc2)c2ccccc2)cc1`, the growth inhibition was 21.9%.
On the same count and under the same terms, for `[CH3][Sn]([CH3])([Br])[CH2]CCBr` the value was 89.2% (active).
On the same count and under the same terms, for `COCC(C)OC(=O)Cc1ccccc1` (stereo not drawn) the value was -8.6%; for `C1=C[N-]c2c3c(ccc2=C1)=CC=C[N-]3.C1=C[N-]c2c3c(ccc2=C1)=CC=C[N-]3.C1=C[N-]c2c3c(ccc2=C1)=CC=C[N-]3.[Co+3].[O-][Cl+3]([O-])([O-])O`, -22.8%; for `Cc1cc(C(C)(C)C)ccc1O`, 8.95%.
As to `CCCCCC(=O)C[n+]1ccccc1` (tested in a mixture with another compound), the growth inhibition was -20%.
On the same count and under the same terms, the same measure for `CCOP(=O)(OCC)OP(=O)(OCC)OCC`: -42.7%.
On to `C1CC[N+]2=C(C1)OCCC2`, for which the growth inhibition was 6.75%.
Regarding `[C-]#[O+].[C-]#[O+].[C-]#[O+].[C-]#[O+].[C-]#[O+].[C-]#[O+].[Fe].[Fe].c1ccc([P-]c2ccccc2[P-]c2ccccc2)cc1` (stereo not drawn), the growth inhibition is -11.3%.
As for `[Cl][Hg][c]1ccccc1N=Nc1ccccc1`, the growth inhibition is 94.4% (active).
`COc1ccc2c(c1O)[C@@]13CCCC=C1[C@@H](C2)[N+](C)(C)CC3`: the growth inhibition is -19.9%.
On the same count and under the same terms, for `COc1ccc(O)c2c(=O)c3c(OC)cc4c(c3oc12)[C@@H]1C=CO[C@@H]1O4` the value was 17.5%; for `C/C=C\C(C)=C/C(C)C(=O)CC(O)CC1CC(=O)NC(=O)C1` (stereo not drawn), -6.9%; for `O=C(O)c1ccccc1N(CCO)CCCl`, -31.4%.
Same read-out and setting: the same measure for `O=C(Cc1ccccc1)OCC1CCCO1` (stereo not drawn): -3.45%; for `CC(Oc1ccc(-c2ccccc2)cc1)C(=O)O` (stereo not drawn): -9.25%.

A further assay in a line: NCI Yeast Anticancer Drug Screen. Data for the cln2 rad14 strain (AID 165).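 Further: 0% = growth equal to vehicle treated cultures.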 To be noted: S. cerevisiae cln2 rad14 strain, at 50.0 µM, active compounds read high. A digest of the protocol:
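Compounds are applied to the cln2 rad14 yeast strain, and growth is then compared with that of vehicle-treated cultures to give inhibition.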
`CCOC(=O)c1cc2c(cn1)[nH]c1ccccc12`: the growth inhibition was 0%.
`Nc1nc(-c2cccc(S(=O)(=O)F)c2)cs1`: the growth inhibition was 41.5%.
Still for that read-out and setting: the same measure for `Cc1c(Cl)cc([N+](=O)[O-])c(O)c1[N+](=O)[O-]`: 30.7%; for `c1cc(C2N3CCCN2CC3)ccn1` (stereo not drawn): -19.9%; for `C/C=C/CC1(CC)C(=O)NC(=S)NC1=O`: 9%.
Still for that read-out and setting: the same measure for `N#CCCc1ccccc1`: -12.8%; for `CCN(CC)CCN(CC)CC.CCN(CC)CCN(CC)CC.[Cu+2].[Cu+2].[O-][Cl+3]([O-])([O-])[O-].[OH3+].[OH3+]`: 16.1%.
For `c1ccc(CC[N+]23CC[N+](CCc4ccccc4)(CC2)C3)cc1`, the growth inhibition was -25.6%.
Still for that read-out and setting: for `CCOC(OCC)c1ccc2c(c1)OCO2` the value was 4.7%; for `CCN(CC)CCn1c(=O)c2ccccc2n(CCN(CC)CC)c1=O`, 20.8%; for `Cn1cnc([N+](=O)[O-])c1[Se]c1nc(N)nc2nc[nH]c12`, 15.2%.
Same read-out and setting: for `CCC1(C/C=C/Cl)C(=O)NC(=O)NC1=O` the value was -38.5%; for `O=C1C(NCC(O)CO)=C(N2CC2)C(=O)C(NCC(O)CO)=C1N1CC1` (stereo not drawn), 4.55%.
The same measure, in the same setting: for `CC[C@@H](C)C(=O)O[C@H]1[C@H](O)[C@H]2[C@@H](CN3C[C@@H](C)CC[C@H]3[C@@]2(C)O)[C@@H]2C[C@]34O[C@@]5(O)[C@@H](OC(=O)[C@](C)(O)[C@@H](C)O)CC[C@@]3(C)[C@@H]5[C@@H](OC(C)=O)[C@@H](OC(C)=O)[C@H]4[C@@]21O` the value was 12.6%.
For the molecule `O[C@H]1[C@H](O)[C@@H](O)CN2CC[C@H](O)[C@H]12`, the growth inhibition was -4.1%.
As for `CCCn1cc2c3c(cccc31)[C@H]1C[C@@H](C)CN(C)[C@@H]1C2`, the growth inhibition was 45.1%.
As to `CCCCCCCC(N)CC(=O)O` (stereo not drawn), the growth inhibition is -0.7%.
With `CC1=C(C)CN(CCc2c[nH]c3ccccc23)C(C#N)C1` (stereo not drawn), the growth inhibition was 60.5%.
On the same count and under the same terms, the same measure for `NC(Cc1ccc(Cl)cc1)c1nn[nH]n1` (stereo not drawn): -22.4%.
As to `O=[N+]([O-])c1ccc(/C=C/C=C/C=C/C=C/c2ccc(S(=O)(=O)F)cc2Cl)c(Cl)c1`, the growth inhibition is 7.15%.
As for `O=[C-]/C=C/c1ccccc1.[C-]#[O+].[C-]#[O+].[Fe+2].[c-]1ccccc1`, the growth inhibition was -3%.
Consider `O=C(O)C1CCCN1[N+](=O)[O-]` (stereo not drawn), for which the growth inhibition is -12.9%.
Turning to `O=S(=O)(O)O.[In]`, the growth inhibition was 10.1%.
On the same count and under the same terms, for `O=C(O)C(F)(F)F.O=C(O)C(F)(F)F.[C-]#[O+].[Ru].c1ccc([PH+](c2ccccc2)c2ccccc2)cc1.c1ccc([PH+](c2ccccc2)c2ccccc2)cc1` the value was -7.45%.
On the same count and under the same terms, the same measure for `[CH3][Sn]([CH3])([Br])[CH2]CCBr`: 48.5%.
Same read-out and setting: for `COCC(C)OC(=O)Cc1ccccc1` (stereo not drawn) the value was -85.6%; for `C1=C[N-]c2c3c(ccc2=C1)=CC=C[N-]3.C1=C[N-]c2c3c(ccc2=C1)=CC=C[N-]3.C1=C[N-]c2c3c(ccc2=C1)=CC=C[N-]3.[Co+3].[O-][Cl+3]([O-])([O-])O`, -26.1%; for `Cc1cc(C(C)(C)C)ccc1O`, 4.6%.
Turning to `CCCCCC(=O)C[n+]1ccccc1` (tested in a mixture with another compound), the growth inhibition was -36%.
`CCOP(=O)(OCC)OP(=O)(OCC)OCC`: the growth inhibition is -10.1%.
The same measure, in the same setting: the same measure for `C1CC[N+]2=C(C1)OCCC2`: -17.2%; for `[C-]#[O+].[C-]#[O+].[C-]#[O+].[C-]#[O+].[C-]#[O+].[C-]#[O+].[Fe].[Fe].c1ccc([P-]c2ccccc2[P-]c2ccccc2)cc1` (stereo not drawn): 26.9%; for `[Cl][Hg][c]1ccccc1N=Nc1ccccc1`: 97% (active).
For the molecule `COc1ccc2c(c1O)[C@@]13CCCC=C1[C@@H](C2)[N+](C)(C)CC3`, the growth inhibition is 15.8%.
Take `COc1ccc(O)c2c(=O)c3c(OC)cc4c(c3oc12)[C@@H]1C=CO[C@@H]1O4`: the growth inhibition was -2.9%.
With `C/C=C\C(C)=C/C(C)C(=O)CC(O)CC1CC(=O)NC(=O)C1` (stereo not drawn), the growth inhibition was 11.8%.
Consider `O=C(O)c1ccccc1N(CCO)CCCl`, for which the growth inhibition is 21.6%.
Consider `O=C(Cc1ccccc1)OCC1CCCO1` (stereo not drawn), for which the growth inhibition is -25.7%.
Same read-out and setting: for `CC(Oc1ccc(-c2ccccc2)cc1)C(=O)O` (stereo not drawn) the value was -4.8%.
